Experiment [1] in a line: NCI Yeast Anticancer Drug Screen. Data for the rad50 strain (AID 155).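 Note: 0% = growth of vehicle-only cultures of the same strain.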 The conditions noted are these: S. cerevisiae rad50 strain growth inhibition; at 50.0 µM; active compounds read high. An outline of the steps: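 Readout: growth inhibition relative to vehicle-treated cultures. Compound exposure was carried out in a genetically defined yeast strain deficient in DNA damage repair.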

Experiment [2] can be described thus: NCI Yeast Anticancer Drug Screen. Data for the mec2-1 strain (AID 157). The settings on record: S. cerevisiae mec2-1 strain, at 50.0 µM, active compounds read high. The method in brief: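 Using mec2-1 yeast: add compound, measure growth, express inhibition versus vehicle-treated cultures.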
Experiment [3] in a line: NCI Yeast Anticancer Drug Screen. Data for the sgs1 mgt1 strain (AID 161).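 Note: 0% = growth of cultures given vehicle only.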 The settings on record: S. cerevisiae sgs1 mgt1 strain, at 50.0 µM, active compounds read high. The method in brief:
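Percent growth inhibition was derived by comparing compound-exposed mutant yeast with vehicle-exposed cultures. The strain carries alterations in DNA damage repair.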

A short description of experiment [4]: NCI Yeast Anticancer Drug Screen. Data for the cln2 rad14 strain (AID 165).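 Note: 0% = growth equal to vehicle treated cultures.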 The conditions noted are these: S. cerevisiae cln2 rad14 strain, at 50.0 µM, active compounds read high. An outline of the steps: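 Yeast strain cln2 rad14, bearing defects in cell cycle control and DNA repair, serves as the test system; values reflect growth inhibition compared with vehicle.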

The nature of experiment [5]: NCI Yeast Anticancer Drug Screen. Data for the bub3 strain (AID 167). The conditions noted are these: S. cerevisiae bub3 mutant strain, at 50.0 µM, active compounds read high. An outline of the steps:
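Readout: yeast growth inhibition, expressed relative to vehicle-only wells. The test organism is a mutant strain from a panel with lesions in DNA repair or checkpoint genes.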

Experiment [6] in a line: NCI Yeast Anticancer Drug Screen. Data for the mlh1 rad18 strain (AID 175). The settings on record: S. cerevisiae mlh1 rad18 strain growth inhibition; at 50.0 µM; active compounds read high. An outline of the steps: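 Steps: expose repair-defective yeast to compound; measure growth; express inhibition against vehicle-treated controls.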

This is part of a sample that, as a whole, favours compounds with a hit. Of some 79,000 tested, about 15% had one in any assay. A number with no mark means an inactive call. Calls of active or inactive are those of the source. Cut-off read from the data, not from the text of the source: active = growth inhibition above about 70%; inactive = the rest. Where a SMILES comes first, the peptide text is derived from it.

Turning to `Brc1ccc(/C(=N/Nc2ccccc2)Oc2ccccc2)cc1`, the growth inhibition in experiment [1] was 17.6%; in experiment [2] it was 1.8%; in experiment [3], 16.1%; in experiment [4], 25.3%; in experiment [5] it was 14.8%; in experiment [6], 19.6%.
On to `O=[N+]([O-])Cc1ccc(Cl)cc1`, for which the growth inhibition in experiment [1] was 4.6%; in experiment [2] it was 18.4%; in experiment [3], 13.1%; in experiment [4] it was -33%; in experiment [5] it was -19.7%; in experiment [6], 15.6%.
As for `COC(=O)C1CCCN1C(=O)c1ccccc1` (configuration not stated), the growth inhibition was 3.6% in experiment [1]; -0.4% in experiment [2]; -16.2% in experiment [3]; -36.8% in experiment [4]; -5% in experiment [5]; 11.6% in experiment [6].
On to `CC(C)(NC(=O)c1ccccc1)NC(=O)c1ccccc1`, for which the growth inhibition in experiment [1] was 5.35%; in experiment [2] it was -10.1%; in experiment [3], -5.8%; in experiment [4], -38.2%; in experiment [5] it was 5.55%; in experiment [6], -6.35%.
With `CN(C)C(=O)Nc1cccc(OC(=O)NC2CCCCCCC2)c1`, the growth inhibition in experiment [1] was 2.65%; in experiment [2], 28.3%; in experiment [3], 29.2%; in experiment [4], 3.95%; in experiment [5], 34.4%; in experiment [6] it was 19.6%.
Take `CC(=O)Nc1ccc2c(c1)C(=O)c1cc(Cl)ccc1-2`: the growth inhibition in experiment [1] is 0.25%; in experiment [2], -6.05%; in experiment [3], 5.75%; in experiment [4], -28.1%; in experiment [5], -2.05%; in experiment [6], -9.35%.
`CN(C)/C(=N\N=C(/c1ccc(Cl)cc1)N(C)C)c1ccc(Cl)cc1`: the growth inhibition in experiment [1] was -15.8%; in experiment [2], -8.25%; in experiment [3], 1%; in experiment [4] it was -24.9%; in experiment [5], -11.1%; in experiment [6], -19.1%.
Turning to `CN(C)C1=C(c2ccccc2)C(=O)C(c2ccccc2)=C1c1ccccc1`, the growth inhibition in experiment [1] is 39.8%; in experiment [2], 3.25%; in experiment [3] it was 22.1%; in experiment [4], -32.3%; in experiment [5] it was 7.05%; in experiment [6], 13.3%.
Regarding `COc1ccc(N=C2C(=Nc3ccc(OC)cc3)N(c3ccc(OC)cc3)C(=S)N2C)cc1`, the growth inhibition in experiment [1] is 19%; in experiment [2], -7.1%; in experiment [3] it was -39%; in experiment [4], -12%; in experiment [5], -7.65%; in experiment [6], 13.5%.
`c1cnc2c3ccncc3c3nc(-c4ccncc4)[nH]c3c2c1`: the growth inhibition in experiment [1] was -10.2%; in experiment [2], -12.8%; in experiment [3] it was -11.3%; in experiment [4] it was -34.8%; in experiment [5], -17.3%; in experiment [6], -17.2%.
Consider `Nc1ncnc2scnc12`, for which the growth inhibition in experiment [1] was 14.4%; in experiment [2] it was -0.55%; in experiment [3] it was -8.5%; in experiment [4], 0.9%; in experiment [5], -3.25%; in experiment [6], 1.65%.
`O=C(Cc1ccccc1)NCO`: the growth inhibition in experiment [1] was 2.95%; in experiment [2], 6.35%; in experiment [3] it was -9.6%; in experiment [4] it was -52.4%; in experiment [5], -3.5%; in experiment [6], 4.6%.
For `O=S(=O)(O)c1cc(N=Nc2cc(S(=O)(=O)O)c3cccnc3c2O)ccc1/C=C/c1ccc(N=Nc2cc(S(=O)(=O)O)c3cccnc3c2O)cc1S(=O)(=O)O.[Na+].[Zn+2]`, the growth inhibition in experiment [1] is -15.2%; in experiment [2], -8.65%; in experiment [3], -9.85%; in experiment [4], -75.6%; in experiment [5], -44%; in experiment [6], -86.7%.
As to `CC/C(=C\c1ccc(Cl)cc1)c1ccncc1`, the growth inhibition was 99.2% (active) in experiment [1]; 99.5% (active) in experiment [2]; 99.1% (active) in experiment [3]; 99% (active) in experiment [4]; 99.2% (active) in experiment [5]; 99.2% (active) in experiment [6].
Take `CC(C)(C)SCC(=O)O`: the growth inhibition in experiment [1] is -21.6%; in experiment [2], -19.6%; in experiment [3], -24.8%; in experiment [4], 19.5%; in experiment [5], 6.75%; in experiment [6], 1.55%.
In the case of `O=C1/C(=C/c2ccccc2)CCc2ccc([N+](=O)[O-])cc21`, the growth inhibition in experiment [1] was -2.9%; in experiment [2] it was -1.85%; in experiment [3], 8.25%; in experiment [4] it was 4.1%; in experiment [5], 0.95%; in experiment [6], -26.4%.
Consider `COC(=O)NC(=Nc1ccc(Oc2ccccc2)cc1NC=O)NC(=O)OC`, for which the growth inhibition in experiment [1] was 0.15%; in experiment [2], -14.8%; in experiment [3] it was -13.6%; in experiment [4], 25.4%; in experiment [5], 15.9%; in experiment [6], 11.5%.
As to `Oc1cc2c(cc1O)-c1[nH]ncc1CC2`, the growth inhibition in experiment [1] was 24.5%; in experiment [2], 0.25%; in experiment [3], 3.35%; in experiment [4] it was -17.4%; in experiment [5], 4.55%; in experiment [6], -4.55%.
Take `O=NNc1nc2ncccc2cc1-c1ccccc1Cl`: the growth inhibition is -7.8% in experiment [1]; -6.05% in experiment [2]; -5.9% in experiment [3]; 9.75% in experiment [4]; -22.2% in experiment [5]; -8.2% in experiment [6].
Consider `Nc1cnccn1`, for which the growth inhibition in experiment [1] is 1.55%; in experiment [2], 4.1%; in experiment [3], 0.75%; in experiment [4], -4.3%; in experiment [5], 9.3%; in experiment [6], -10.6%.
Turning to `CC12CC3CC(C)(C1)CC(SCCN=C(N)CCl)(C3)C2`, the growth inhibition in experiment [1] is 98.5% (active); in experiment [2], 99% (active); in experiment [3], 99.3% (active); in experiment [4] it was 96.3% (active); in experiment [5] it was 99% (active); in experiment [6], 99.2% (active).
Regarding `COc1cccc(C(C#N)c2cnc3ccccc3n2)c1` (configuration not stated), the growth inhibition in experiment [1] is 27.4%; in experiment [2], 14.6%; in experiment [3] it was 10.1%; in experiment [4], 33.2%; in experiment [5] it was 37.1%; in experiment [6], 27.4%.
Regarding `CCC[CH2][Ge]([CH2]CCC)([CH2]CCC)[n]1ccc2ccccc21`, the growth inhibition in experiment [1] is 24%; in experiment [2] it was 31.2%; in experiment [3], 47%; in experiment [4], 20.3%; in experiment [5] it was 45.9%; in experiment [6], 44.7%.
As to `CC(=O)OCC1OC(N2C(=O)C(=O)c3cc(C)ccc32)C(OC(C)=O)C(OC(C)=O)C1OC(C)=O` (configuration not stated), the growth inhibition is 59.8% in experiment [1]; 10.2% in experiment [2]; 5.85% in experiment [3]; 1.7% in experiment [4]; 41% in experiment [5]; 33.4% in experiment [6].
Regarding `COC(=O)/C=C/c1cc(=O)n2c(nc3ccccc32)s1`, the growth inhibition in experiment [1] is -11.1%; in experiment [2], -20.1%; in experiment [3], -13.2%; in experiment [4], -35.2%; in experiment [5], -41.5%; in experiment [6] it was -12.2%.
Take `O=C(NCCCl)Oc1ccccc1`: the growth inhibition in experiment [1] was 6.85%; in experiment [2], -15.5%; in experiment [3], -7.95%; in experiment [4], -0.1%; in experiment [5], -4.9%; in experiment [6], -9.1%.
For the compound `CCCCOc1cc2c(cc1C(C)c1ccccc1)OCO2` (configuration not stated), the growth inhibition in experiment [1] is -0.35%; in experiment [2] it was -3.95%; in experiment [3] it was -4.05%; in experiment [4] it was 2.8%; in experiment [5] it was 15.8%; in experiment [6] it was 14.8%.
`O=[N+]([O-])c1ccc(N=N/C(=N\Nc2ccccc2)c2nc3ccccc3[nH]2)c([N+](=O)[O-])c1`: the growth inhibition in experiment [1] was 7.45%; in experiment [2], -5.2%; in experiment [3] it was -7.35%; in experiment [4] it was 19.6%; in experiment [5] it was -4.35%; in experiment [6], 15.2%.
Turning to `COc1ccc(/C(C)=N/N=C(\C)c2ccc(OC)cc2)cc1`, the growth inhibition is 7.45% in experiment [1]; -28.1% in experiment [2]; 32.3% in experiment [3]; 12.3% in experiment [4]; 17.1% in experiment [5]; 13.6% in experiment [6].
Turning to `CC1c2nc(N)nc(N)c2CN1C(=O)c1ccccc1` (configuration not stated), the growth inhibition in experiment [1] was 3.25%; in experiment [2] it was -5.7%; in experiment [3] it was -18.9%; in experiment [4], -13.6%; in experiment [5] it was -8.85%; in experiment [6], -0.85%.
For the compound `COc1cc2ccc3c4cc(OC)c(OC(C)C)cc4cnc3c2cc1OC`, the growth inhibition in experiment [1] is -48.9%; in experiment [2], -15.3%; in experiment [3], -0.9%; in experiment [4] it was 29.6%; in experiment [5] it was -10.5%; in experiment [6] it was -4.45%.
On to `C(=C\c1ccc(-c2ccccc2)cc1)/c1ccc(-c2ccccc2)cc1`, for which the growth inhibition is -16.2% in experiment [1]; -19.9% in experiment [2]; 4.4% in experiment [3]; -5.3% in experiment [4]; -16.7% in experiment [5]; -16.4% in experiment [6].
For `CCOC(=O)CNC(=O)C(Cc1ccccc1)NC(=O)C(N)CC(=O)O` (stereo not drawn) (H-Asp-Phe-Gly-OEt; configuration not given here), the growth inhibition was -18.6% in experiment [1]; -42.4% in experiment [2]; -12.1% in experiment [3]; -19.9% in experiment [4]; -13.4% in experiment [5]; -25% in experiment [6].
As for `N#CSCc1cc(Cl)c(CSC#N)c(Cl)c1Cl`, the growth inhibition in experiment [1] is -6.95%; in experiment [2] it was 22.2%; in experiment [3], -3%; in experiment [4], 16.6%; in experiment [5], 13.2%; in experiment [6], 31.4%.
Regarding `CC(=O)c1c(-c2ccc(Cl)cc2)c(-c2ccc(Cl)cc2)nn(CCNC(C)C)c1=O`, the growth inhibition is 96.7% (active) in experiment [1]; 98.4% (active) in experiment [2]; 95.8% (active) in experiment [3]; 88.9% (active) in experiment [4]; 80.5% (active) in experiment [5]; 95% (active) in experiment [6].
Regarding `NC(=O)CNCC1Cc2ccccc21` (configuration not stated), the growth inhibition is 21.8% in experiment [1]; 6.85% in experiment [2]; 0.1% in experiment [3]; -16.4% in experiment [4]; 4.6% in experiment [5]; 7.45% in experiment [6].
For the compound `O=C(c1ccccc1)C1CC2C=CC1C2` (configuration not stated), the growth inhibition in experiment [1] is 4.3%; in experiment [2], -8.25%; in experiment [3] it was 2.4%; in experiment [4], 36.9%; in experiment [5], -0.7%; in experiment [6] it was 17.2%.
